Results reported in PubChem BioAssay AID598 (SRMLSC, 2007).
Screen size: about 85,000 compounds; about 5,100 (6%) were called active.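 The calls were made as follows: active = viability at or below 40%; inactive = viability above 40%.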 What follows is part of a selection rich in actives, with near analogues and random picks from the rest.

Assay: H69AR cell viability reduction – human, 86K library, primary screen (AID 598);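 also: multidrug resistant small cell line overexpressing MRP-1 efflux transporter; 100% = mean luminescence of untreated control wells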
Conditions: H69AR lung tumor viability, ATP luminescence, 72 h; at 10 µM; hits give low values

SMILES	viability
c1cc2c(cc1CCNC1CCCCCC1)OCO2	73.7% (inactive)
CCN(N=Nc1nonc1OC)c1nonc1OC	95.7% (inactive)
COc1ccc(-c2nc(CS(=O)CC(=O)N3CCC4(CC3)OCCO4)c(C)o2)cc1 (stereo not given)	92.7% (inactive)
Cc1ccc(Cn2c(C)c3cnn(CC(=O)N4CCC5(CC4)OCCO5)c(=O)c3c2C)cc1	37.9% (active)
CCOC(=O)c1c(N)n(Cc2ccccc2)c2nc3ccccc3nc12	74.2% (inactive)
CC(=O)c1c(C)n(C(C)C)c2ccc(O)cc12	98.6% (inactive)
CN(C)C(=O)NC(O)C(Cl)(Cl)Cl (stereo not given)	103% (inactive)
CCOC(=O)c1c(N)n(CCN2CCOCC2)c2nc3ccccc3nc12	92.9% (inactive)
CCCCn1c(O)c(C(CC)=NCc2ccco2)c(=O)[nH]c1=O	76.8% (inactive)
COc1cc(Cn2c(N)c(C(=O)NCc3ccco3)c3nc4ccccc4nc32)cc(OC)c1OC	9.48% (active)
COc1ccc(CCn2c(O)c(C=NCCCn3ccnc3)c(=O)[nH]c2=O)cc1OC	87.2% (inactive)
CCC(=NCCc1ccccc1)c1c(O)n(C2CCCCC2)c(=O)[nH]c1=O	25.3% (active)
CCOc1ccc(CN(CCCl)CCCl)cc1C(=O)OC	54.1% (inactive)
CC(=O)c1c(O)n(C2CCCCCC2)c(=O)[nH]c1=O	88.7% (inactive)
Cc1ccc(N(C)C(=O)Oc2cccc3ccc(C)nc23)cc1	90% (inactive)
COc1ccc(CN2CCN(c3ccccc3F)CC2)c(OC)c1	78.7% (inactive)
CCCCCn1c(=O)c(C(=O)NCc2ccccn2)c(O)c2ccccc21	20.3% (active)
CCC(=NCc1ccco1)c1c(O)n(Cc2ccccc2)c(=O)[nH]c1=O	71.1% (inactive)
O=C(CCCn1c(=O)[nH]c2cc(Cl)ccc2c1=O)N1CCC2(CC1)OCCO2	82.2% (inactive)
Cn1c(O)c(C=NCCN2CCNCC2)c(=O)n(C)c1=O	93.2% (inactive)
